Screening results as filed in PubChem BioAssay.
A selection: hits, their analogues and other compounds. The true share with any hit is near 16%.
TDP1 cell noCPT – qHTS for Inhibitors of human tyrosyl-DNA phosphodiesterase 1 (TDP1): qHTS in cells in absence of CPT; DT40 Tdp1-/- hTDP1 cells, no CPT, ATP luminescence, 48 h; Potency, µM (doses to about 46.2 µM), without a hit: at the top dose activity change, negative = growth inhibition, actives largely listed as inhibitors; 420,000 tested, 15% active; AID 686978, 2013; note: potency is the fitted concentration of half-maximal effect; % is set by controls: 0 for no effect and ±100 for the full control effect; nearly all actives have a fitted effect of over 55% in size
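Compound effects on proliferation are scored in DT40 Tdp1-/-;hTDP1 cells in the absence of CPT. ATP levels (CellTiter-Glo luminescence) are recorded after a ≥48 hr, 37 °C incubation.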
TDP1 inh – qHTS Assay for Inhibitors of Tyrosyl-DNA Phosphodiesterase (TDP1) | Potency, µM (highest dose often 130 µM), for inactives: at the top dose activity change, negative = inhibition, usual class: inhibitors | recombinant TDP1, AlphaScreen DNA substrate cleavage | AID 485290, 2010 | 350,000 tested, 0.28% active | Tyrosyl-DNA phosphodiesterase 1 (Homo sapiens), Q9NUW8; note: potency is the fitted concentration of half-maximal effect; % is set by controls: 0 for no effect and ±100 for the full control effect; nearly all actives have a fitted effect of over 40% in size
Target sequence (Q9NUW8 whole entry, looked up): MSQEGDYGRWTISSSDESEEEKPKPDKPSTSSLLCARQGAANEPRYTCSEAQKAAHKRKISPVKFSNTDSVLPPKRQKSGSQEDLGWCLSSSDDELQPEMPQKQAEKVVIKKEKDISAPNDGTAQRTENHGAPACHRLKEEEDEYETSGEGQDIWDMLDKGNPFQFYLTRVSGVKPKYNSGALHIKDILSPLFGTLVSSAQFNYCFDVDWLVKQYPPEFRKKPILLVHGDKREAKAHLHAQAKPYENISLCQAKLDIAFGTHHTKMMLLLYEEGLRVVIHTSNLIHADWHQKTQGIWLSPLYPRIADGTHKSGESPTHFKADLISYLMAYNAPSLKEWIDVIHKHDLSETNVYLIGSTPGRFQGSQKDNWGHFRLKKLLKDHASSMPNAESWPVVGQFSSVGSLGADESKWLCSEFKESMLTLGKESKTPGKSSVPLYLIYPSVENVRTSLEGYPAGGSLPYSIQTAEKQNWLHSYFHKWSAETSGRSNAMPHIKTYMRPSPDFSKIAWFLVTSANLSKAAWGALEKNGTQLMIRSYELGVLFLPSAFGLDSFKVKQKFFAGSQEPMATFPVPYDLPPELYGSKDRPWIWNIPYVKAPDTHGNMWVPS
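Steps: enzyme plus compound, 15 min RT; add biotin/phosphotyrosine-FITC oligonucleotide (15 nM final), react 5 min; add donor/acceptor beads (10 ug/ml final), 10 min; read AlphaScreen. Tdp1 at 1 nM final.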
DT40 TDP1 CPT – qHTS for Inhibitors of human tyrosyl-DNA phosphodiesterase 1 (TDP1): qHTS in cells in presence of CPT | chicken DT40 Tdp1-/-;hTDP1 cells + 20 nM CPT, ATP luminescence, 48 h | Potency, µM (titrated, usually from 46.2 µM), for the others: top-dose activity change, negative = growth inhibition, usual class: inhibitors | 420,000 tested, 12% active | AID 686979, 2013; note: potency is the fitted concentration of half-maximal effect; % is set by controls: 0 for no effect and ±100 for the full control effect; nearly all actives have a fitted effect of over 55% in size
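Chicken DT40 Tdp1-/- cells stably complemented with human TDP1 were seeded at 400 cells/well in medium containing 20 nM camptothecin, exposed to pin-transferred compounds, and grown at 37 °C for at least 48 hr. Viability was read as ATP luminescence.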
uPA surface inh – qHTS for Inhibitors of Cell Surface uPA Generation; Potency, µM (highest dose often 38.3 µM), inactives show top-dose activity change, negative = inhibition, hits mostly inhibitors; cell surface uPA generation assay, qHTS; 330,000 tested, 0.31% active; AID 540303, 2011; active = well fitted inhibition curve with a large enough effect; inconclusive = small, poorly fitted or top-dose-only effect; inactive = no such curve, though single readings can be large or run the other way; tested in mouse RAW 264.7 cells; note: potency is the fitted concentration of half-maximal effect; % is set by controls: 0 for no effect and ±100 for the full control effect; nearly all actives have a fitted effect of over 55% in size
miR-21 act – qHTS Assay for Modulators of miRNAs and/orActivators of miR-21; HeLa miR-21 FLuc reporter, luciferase, 48 h; Potency, µM (top dose mostly 38.3 µM), without a hit: at the highest dose activity change, positive = activation, most hits filed as activators; 340,000 tested, under 10 active; AID 2288, 2010;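 note: % of control where 0% means no effect; miR-21 action dims this reporter so a rising signal means less miR-21 action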
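HeLa cells stably expressing CMV-driven firefly luciferase with a downstream miR-21 binding sequence, endogenously expressing miR-21, were treated with titrations (up to about 40uM final) for 48 hours at 37 degree Celsius. Luciferase luminescence was read after lysis.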
* marks the source's active call; other numbers are inactive results; ? = inconclusive; nt = no result shown; ! = a repeat was not active; [ ] = another dose, or the depositor's remark. Unless noted, calls come from the whole dose curve; as a rule, active = well fitted curve in the direction sought with a large enough effect; inconclusive = small, poorly fitted or top-dose-only effect, or another doubt; inactive = no such curve, though single readings can be large; an effect the other way counts as inactive or inconclusive.

SMILES	TDP1 cell noCPT	TDP1 inh	DT40 TDP1 CPT	uPA surface inh	miR-21 act
COc1ccc(C(=O)NC2(C(F)(F)F)C(=O)NC(C)=C2C#N)cc1OC (configuration not stated)	-5.6%	11.6%	1.7%	nt	-2.3%
c1ccc2c(c1)c1cccc3ccc4cccc2c4c31	1.8%	-0.3%	-2.7%	3.0%	nt
CCCOc1ccc(NC(=O)CC2C(=O)N(c3ccc(C)cc3)C(=O)N2Cc2cccc(OC)c2)cc1 (configuration not stated)	-11.9%	5.6%	-3.3%	nt	-0.7%
CCOc1ccccc1NC(=O)CN1C(=O)CC(c2ccc(OC)c(OC)c2)Sc2ccccc21 (configuration not stated)	nt	2.9%	nt	nt	-18.7%
CCOC(=O)C1=C(O)/C(=C/c2ccc(OCC(=O)O)c(OC)c2)SC1=Nc1ccc(OC)cc1	-18.8%	2.7%	1.0%	-2.2%	5.0%
Cc1ccc(Sc2c(C(=O)Nc3ccc(F)cc3F)c(C(F)(F)F)nn2C)cc1	?	-4.8%	18.4µM*	-9.8%	-0.8%
COc1ccccc1-n1c(SCc2cc(=O)oc3cc(O)ccc23)nc2ccccc2c1=O	?	0.0%	23.1µM*	5.4%	-28.4%
Cc1cc(=O)[nH]c2cc(N)ccc12	-15.0%	nt	-4.7%	nt	nt
COc1ccc(CCNC(=O)c2cccnc2Cl)cc1OC	-25.2%	nt	-13.7%	2.9%	nt
Cc1cc(C)cc(NC(=O)CSc2nc(=O)n(Cc3ccccn3)c3c2CCC3)c1	?	-7.8%	?	nt	4.0%
CCCCC(CC)CO (configuration not stated)	-3.9%	0.5%	?	8.3%	nt
COCCCn1c(SCC(N)=O)nnc1-c1ccccc1	-20.7%	3.0%	-8.1%	8.7%	-1.7%
CN1C(C(=O)Nc2ccc(F)cc2F)=CC(c2ccco2)=NS1(=O)=O	-27.7%	8.6%	?	3.6%	-20.6%
Cc1ccc(C(=O)N2CC3(C(C)C)CN(C(=O)c4ccc(C)cc4)CC(C(C)C)(C2)C3=O)cc1	14.6µM*	6.0%	?	5.3%	-5.5%
O=C(NCCN1CCN(c2cccc(Cl)c2)CC1)Nc1ccccc1	14.6µM*	-4.3%[12.3 µM]	?	3.4%	0.0%
Cn1c(S(=O)(=O)c2ccc([N+](=O)[O-])cc2)nc(Br)c1Br	?	3.6%	20.6µM*	-8.3%	9.9%
COc1ccc(N2CCN(C(CNC(=O)C(=O)NCc3ccc(C)cc3)c3cccnc3)CC2)cc1 (configuration not stated)	7.31µM*	1.3%	8.2µM*	nt	-1.6%
CCc1ccc(NC(=O)C(=O)NCC(c2ccc3c(c2)OCO3)N2CCN(C)CC2)cc1 (configuration not stated)	16.4µM*	-1.1%	?	nt	-7.8%
c1ccc2c(c1)nc(N1CCOCC1)c1nncn12	?	3.5%	-6.1%	3.1%	-15.0%
Cc1cccc(NC(=O)CSc2nc3ccccc3nc2N2CCOCC2)c1C	?	2.1%	?	nt	-2.5%
CC(=O)Nc1cc(-c2ccc(F)cc2)cn2c(-c3ccc(S(C)(=O)=O)cc3)cnc12	16.4µM*	nt	?	nt	nt
COc1ccc(NC(=O)CN(c2cc(C)cc(C)c2)S(=O)(=O)c2c(C)noc2C)cc1Cl	23.1µM*	2.3%	?	nt	-1.2%
CN(c1ccccc1)S(=O)(=O)c1ccc(Cl)c(C(=O)Nc2ccc(N3CCOCC3)cc2)c1	1.64µM*	1.2%	3.26µM*	-4.2%	13.5%
COc1ccccc1/C=C/C(=O)c1cc(Br)ccc1OC(=O)c1ccco1	?	nt	?	-14.1%	nt
Cc1ccc(C(=O)N2CCCN(c3nc4cc5c(cc4cc3C#N)OCO5)CC2)cc1	14.6µM*	12.2%	?	-11.6%	18.7%
SMILES	TDP1 cell noCPT	TDP1 inh	DT40 TDP1 CPT	uPA surface inh	miR-21 act
Cc1nc(-c2ccc(S(=O)(=O)Oc3ccc(Cl)cc3Cl)s2)cs1	18.4µM*	-2.5%	13µM*	-3.6%	9.0%
Cc1ccc(CN2C(=O)C3(c4ccccc42)N(c2ccc(C)c(Cl)c2)C(=O)CS3(=O)=O)cc1 (configuration not stated)	?	1.8%	?	nt	4.6%
CC(C)CC1NC(=O)c2cc3ccccc3cc2-n2c1nc1ccc(F)cc1c2=O (configuration not stated)	23.1µM*	nt	23.1µM*	nt	nt
Cc1ccc(C(=O)c2c3ccccc3[n+]([O-])n2CCO)cc1	-6.2%	1.0%	-15.2%	-18.6%	nt
COc1cccc(OC)c1C(=O)Nc1cc(C)nn1-c1nc2ccccc2[nH]1	9.2µM*	5.1%	16.4µM*	nt	2.7%
COc1ccccc1CCNC(=O)C(C)Sc1nc(-c2ccccc2)cc(C(F)(F)F)n1 (configuration not stated)	14.6µM*	2.1%	16.4µM*	nt	-0.2%
CCOc1cc(CNc2ccc(O)cc2)cc(Br)c1OCc1ccccc1	16.4µM*	7.4%	23.1µM*	nt	14.5%
O=C(NNC(=O)c1ccncc1)Nc1ccc([N+](=O)[O-])cc1	-19.5%	2.5%	-1.6%	1.6%	2.1%
Cc1ccc(CNC(=O)C2CCCN(c3nnc(-n4c(C)ccc4C)s3)C2)cc1 (configuration not stated)	18.4µM*	5.1%	?	nt	6.2%
Cc1ccc(NS(=O)(=O)c2c(C)nc3sc(C)cn3c2=O)c(C)c1	18.4µM*	7.7%	18.4µM*	nt	-2.1%
COc1cc2sc3ccc(C#CC4(O)CCCCC4)cc3c(=O)c2cc1OC	16.4µM*	nt	?	?	nt
CCOC(=O)C1=CCC(c2ccc(C#N)cc2)N(S(=O)(=O)c2ccc(C)cc2)C1 (configuration not stated)	16.4µM*	nt	18.4µM*	nt	nt
Cc1cccc(CCN(CC(=O)NC2CCCCC2)C(=O)c2csnn2)c1	-17.0%	1.2%	9.7%	3.4%	-3.2%
CNC(=S)N/N=C/c1cn(CCOc2ccccc2OC)c2ccccc12	6.51µM*	8.2%	3.66µM*	-13.1%	11.0%
CCOC(=O)C1CCN(S(=O)(=O)c2ccc(NC(=O)c3ccco3)cc2)CC1	6.6%	1.1%[56.1 µM]	5.6%	10.0%	-0.2%
Cc1ccc(N(C(C)C(=O)Nc2c(C)n(C)n(-c3ccccc3)c2=O)S(C)(=O)=O)cc1C (configuration not stated)	-3.4%	2.7%	9.7%	2.6%	-2.3%
O=C(O)Cn1nc(N2CCN(c3ccc(F)cc3)CC2)ccc1=O	-21.0%	0.0%	-5.4%	nt	-3.1%
COC(=O)N/N=C/c1cc(N=Nc2ccccc2)ccc1O	?	6.0%	?	0.0%	-16.7%
C[C@H]1CN=C(Nc2ccccc2)N1CC1CCCCCC1	13µM*	nt	18.4µM*	?	-0.1%
O=C(O)CC(C(=O)Nc1ccc(Cl)c(Cl)c1)C1CCCO1 (configuration not stated)	-3.8%	-4.5%	0.7%	0.8%	-1.0%
CC(C)c1ccc(NC(=O)C2(C)Cc3c(-c4cccc(C(F)(F)F)c4)ccnc3O2)cc1 (configuration not stated)	?	nt	16.4µM*	nt	nt
Cc1ccc(Cl)cc1N1CCN(C(=O)COc2ccc(S(=O)(=O)NC(C)C)cc2)CC1	18.4µM*	3.9%	13µM*	?	?
CC(C)c1cccc(C(C)C)c1NS(=O)(=O)c1cccs1	?	-0.9%	?	nt	-30.7%
